Experimental data taken from PubChem BioAssay (NCATS).
Records with an inconclusive call do not appear. Where a call stands in place of a potency, no number is given. Active and inactive are the calls of the source. Calls come from the whole dose curve; as a rule, active = well fitted curve in the direction sought with a large enough effect; inconclusive = small, poorly fitted or top-dose-only effect, or another doubt; inactive = no such curve, though single readings can be large; an effect the other way counts as inactive or inconclusive.

Columns and labels:
NIH3T3 = experiment: qHTS assay to identify novel small-molecules to repurpose for Merkel cell carcinoma treatment (AID 1296009); conditions: MCC and control cell lines, CellTiter-Glo viability, 72 h; at 44.8 µM (top of the series) unless noted; note: nearly all actives have a fitted effect of over 60% in size
Procedure, shortened: (§1)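 Cells were incubated with compound for 72 hr at 37 degree celsius before CellTiter-Glo addition. Luminescence was normalized with no-cell wells as full cytotoxicity and DMSO as baseline.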

HeLa = experiment: Primary qHTS to identify gynecologic anti-cancer compounds using libraries of approved drugs and bioactive compounds (AID 1345084); conditions: Gynecologic cancer cell panel viability, ATPlite luminescence, 48 h; series mostly up to 57.5 µM; note: nearly all actives have a fitted effect of over 55% in size
Procedure, shortened: (§2)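 ATP-based viability (ATPlite), 1,000 cells/well, 16 h pre-incubation, 48 h compound at 37 C, 5% CO2, 15 min RT before read.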

UISO = experiment: qHTS assay to identify novel small-molecules to repurpose for Merkel cell carcinoma treatment (AID 1296009); conditions: MCC and control cell lines, CellTiter-Glo viability, 72 h; series mostly up to 46 µM; note: nearly all actives have a fitted effect of over 60% in size
Procedure, shortened: as §1

C33A = experiment: Primary qHTS to identify gynecologic anti-cancer compounds using libraries of approved drugs and bioactive compounds (AID 1345084); conditions: Gynecologic cancer cell panel viability, ATPlite luminescence, 48 h; series mostly up to 57.5 µM; note: nearly all actives have a fitted effect of over 55% in size
Procedure, shortened: as §2

CASKI = experiment: as above; conditions: Gynecologic cancer cell panel viability, ATPlite luminescence, 48 h; series mostly up to 57.5 µM
Procedure, shortened: as §2

Es-2 = experiment: as above; conditions: Gynecologic cancer cell panel viability, ATPlite luminescence, 48 h; series mostly up to 57.5 µM
Procedure, shortened: as §2

Hek293T = experiment: as above; conditions: Gynecologic cancer cell panel viability, ATPlite luminescence, 48 h, control line for the selectivity index; series mostly up to 57.5 µM
Procedure, shortened: as §2

MKL-2 = experiment: qHTS assay to identify novel small-molecules to repurpose for Merkel cell carcinoma treatment (AID 1296009); conditions: MCC and control cell lines, CellTiter-Glo viability, 72 h; series mostly up to 46 µM; note: nearly all actives have a fitted effect of over 60% in size
Procedure, shortened: as §1

CAOV3 = experiment: Primary qHTS to identify gynecologic anti-cancer compounds using libraries of approved drugs and bioactive compounds (AID 1345084); conditions: Gynecologic cancer cell panel viability, ATPlite luminescence, 48 h; series mostly up to 57.5 µM; note: nearly all actives have a fitted effect of over 55% in size
Procedure, shortened: as §2

WaGa = experiment: qHTS assay to identify novel small-molecules to repurpose for Merkel cell carcinoma treatment (AID 1296009); conditions: MCC and control cell lines, CellTiter-Glo viability, 72 h; series mostly up to 46 µM; note: nearly all actives have a fitted effect of over 60% in size
Procedure, shortened: as §1
Potency is the fitted concentration of half-maximal effect.

C[C@@H]1COC(Nc2ccc3ncnc(Nc4ccc(OCc5nccs5)c(Cl)c4)c3c2)=N1
outcome (NIH3T3): inactive
Potency (HeLa): inactive

CN1CC[C@@H](c2c(O)cc(O)c3c(=O)cc(-c4ccccc4Cl)oc23)[C@@H](O)C1
Potency (UISO): 264 nM (active)

C=CC(=O)N1CCC[C@@H](n2nc(-c3ccc(Oc4ccccc4)cc3)c3c(N)ncnc32)C1
Potency (UISO): inactive
Potency (C33A): inactive
Potency (CASKI): inactive
Potency (Es-2): inactive
Potency (HeLa): inactive
Potency (Hek293T): inactive

CC(C)(O)c1cc2nc(-c3cnc(N)nc3)nc(N3CCOCC3)c2s1
Potency (MKL-2): inactive
Potency (C33A): 3550 nM (active)
Potency (HeLa): 3980 nM (active)
Potency (Hek293T): 2000 nM (active)

CC(=O)Nc1sc2c(c1-c1nc3ccccc3s1)CNC2
Potency (UISO): 8330 nM (active)
Potency (C33A): inactive
Potency (CAOV3): inactive
Potency (CASKI): inactive
Potency (HeLa): inactive

CS(=O)(=O)c1ccc(-c2cnc(N)c(C(=O)Nc3ccccc3)n2)cc1
Potency (UISO): inactive
Potency (WaGa): inactive
Potency (C33A): inactive
Potency (CAOV3): inactive
Potency (CASKI): inactive
Potency (HeLa): inactive
Potency (Hek293T): inactive

CC1(O)CC(c2nc(-c3ccc4ccc(-c5ccccc5)nc4c3)c3c(N)nccn23)C1 (centres undefined)
Potency (UISO): 662 nM (active)
Potency (C33A): inactive
Potency (CAOV3): inactive
Potency (CASKI): inactive
Potency (Es-2): inactive
Potency (Hek293T): inactive

Cn1cc(-c2[nH]c3cc(NC(=O)[C@H](N)C4CCCCC4)cc4c3c2C=NNC4=O)cn1
Potency (UISO): 418 nM (active)
Potency (WaGa): 2640 nM (active)
Potency (CASKI): inactive

O=C(O)c1ccc2cc(-c3ccc(O)c(C45CC6CC(CC(C6)C4)C5)c3)ccc2c1
Potency (UISO): 1180 nM (active)
Potency (WaGa): 2350 nM (active)

Cc1nc(N)ncc1-c1nc(N2CCOCC2)c2sc(C(C)(C)O)cc2n1
Potency (C33A): 1780 nM (active)
Potency (CASKI): 501 nM (active)
Potency (Hek293T): 3160 nM (active)
